The source of these data is paper PMC4336329 (PLoS ONE, 2015).

Each structure is given as a SMILES string. Hit rate of the full screen: of about 310,000 compounds, about 2,200 (0.71%) showed an effect of 50% or more. The effect is printed as a negative number. The list comes from a sample in which strong results are over-represented; it also holds similar structures and randomly drawn compounds.

human ether-à-go-go-related gene (hERG) potassium channel, sequence (Q12809 whole entry, looked up): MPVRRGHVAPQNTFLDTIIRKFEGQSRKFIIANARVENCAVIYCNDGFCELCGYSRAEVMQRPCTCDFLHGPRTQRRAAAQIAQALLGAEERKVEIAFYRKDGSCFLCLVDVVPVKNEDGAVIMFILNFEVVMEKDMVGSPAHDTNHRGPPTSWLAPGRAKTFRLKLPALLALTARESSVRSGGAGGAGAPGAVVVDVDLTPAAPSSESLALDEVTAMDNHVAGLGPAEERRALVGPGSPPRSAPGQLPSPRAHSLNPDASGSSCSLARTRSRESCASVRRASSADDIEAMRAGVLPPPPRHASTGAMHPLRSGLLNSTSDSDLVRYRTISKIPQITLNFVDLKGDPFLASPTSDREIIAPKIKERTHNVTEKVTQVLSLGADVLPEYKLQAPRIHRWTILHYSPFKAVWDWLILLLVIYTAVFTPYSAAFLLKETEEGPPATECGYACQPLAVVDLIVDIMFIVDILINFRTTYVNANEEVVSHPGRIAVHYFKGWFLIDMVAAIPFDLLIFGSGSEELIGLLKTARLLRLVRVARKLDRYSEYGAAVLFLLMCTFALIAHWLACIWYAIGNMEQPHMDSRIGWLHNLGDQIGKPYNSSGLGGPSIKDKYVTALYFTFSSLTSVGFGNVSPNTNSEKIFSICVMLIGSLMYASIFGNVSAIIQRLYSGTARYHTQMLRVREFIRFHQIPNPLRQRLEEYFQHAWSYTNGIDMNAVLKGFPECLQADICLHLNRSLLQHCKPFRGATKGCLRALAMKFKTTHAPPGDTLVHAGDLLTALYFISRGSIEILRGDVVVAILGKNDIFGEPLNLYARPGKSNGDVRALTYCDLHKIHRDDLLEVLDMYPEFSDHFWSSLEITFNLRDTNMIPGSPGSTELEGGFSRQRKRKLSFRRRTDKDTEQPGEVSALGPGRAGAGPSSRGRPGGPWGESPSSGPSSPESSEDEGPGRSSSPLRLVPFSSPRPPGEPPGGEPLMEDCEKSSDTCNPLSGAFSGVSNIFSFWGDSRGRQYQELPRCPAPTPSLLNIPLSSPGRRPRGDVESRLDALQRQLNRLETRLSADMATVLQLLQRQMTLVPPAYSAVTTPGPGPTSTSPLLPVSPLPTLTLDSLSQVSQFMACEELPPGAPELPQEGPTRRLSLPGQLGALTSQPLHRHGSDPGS

The experiment addresses human ether-à-go-go-related gene (hERG) potassium channel (human, UniProt Q12809). Put plainly: primary screen, population patch clamp on CHO cells stably expressing hERG; higher = less effect of the substance.
For `CC(C)(C)OC(=O)N[C@@H](Cc1ccccc1)C(=O)N1CCC(C(=O)N[C@@H](Cc2c[nH]c3ccccc23)C(=O)O)CC1`, the “hERG current change (%, negative = inhibition) at 1uM” value is given as 15%.

For the molecule `CCN1CCN(c2c(Cl)cccc2NC(=O)c2ccc([N+](=O)[O-])o2)CC1`, the “hERG current change (%, negative = inhibition) at 1uM” value is on record as -77%.

Turning to `c1ccc2c(c1)CCN(c1nc(CN3CCOCC3)nc3sc4c(c13)CCCC4)C2`, the “hERG current change (%, negative = inhibition) at 1uM” value amounted to 14.5%.

With `O=C(CN1CCC(C(=O)c2ccc(F)cc2)CC1)Nc1ccccc1`, the “hERG current change (%, negative = inhibition) at 1uM” value stood at -10.5%.

`CCOC(=O)N1CCN(C(=O)c2oc3ccc(S(=O)(=O)N4CC(C)CC(C)C4)cc3c2C)CC1` (stereo not shown): the “hERG current change (%, negative = inhibition) at 1uM” value is recorded as 0.354%.

With `C=CCC(=O)N(CC)CC1CCCN(CCc2cccc(F)c2)C1` (stereo not shown), the “hERG current change (%, negative = inhibition) at 1uM” value is recorded as -17.6%.

On to `O=C(Nc1ccccc1C(=O)N1CCCC1)c1ccc(Cl)cc1Cl`, for which the “hERG current change (%, negative = inhibition) at 1uM” value was 10.3%.

As for `Cc1cccc(/C=N/n2c(-c3ccccn3)n[nH]c2=S)c1`, the “hERG current change (%, negative = inhibition) at 1uM” value was 14.4%.

Regarding `COc1ccc(N2CCN(CCCNC(=O)C(=O)c3c(C)n(C)c4ccccc34)CC2)cc1`, the “hERG current change (%, negative = inhibition) at 1uM” value is listed as -9.85%.

As to `CC1CCC(C(C)C)C(OC(=O)Cn2c(-c3ccc(Cl)cc3)[n+](C)c3ccccc32)C1.[Cl-]` (stereo not shown), the “hERG current change (%, negative = inhibition) at 1uM” value was -58%.

For the molecule `CCOC(=O)Cc1nnc(-c2ccccc2)o1`, the “hERG current change (%, negative = inhibition) at 1uM” value turned out to be 5.78%.

As to `OCCC1CN(Cc2cccn2-c2cccnc2)CCN1Cc1ccccc1` (stereo not shown), the “hERG current change (%, negative = inhibition) at 1uM” value turned out to be -7.57%.

Take `CC(=O)O.CN(C)Cc1cn(CCC(=O)O)c2ccccc12`: the “hERG current change (%, negative = inhibition) at 1uM” value is given as 10.9%.

`Cn1nnnc1Sc1ncnc2scc(-c3cccc(S(C)(=O)=O)c3)c12`: the “hERG current change (%, negative = inhibition) at 1uM” value is on record as 12.6%.

In the case of `COc1cccc(CN2CCNC(=O)C2CC(=O)N2CCCCO2)c1OC` (stereo not shown), the “hERG current change (%, negative = inhibition) at 1uM” value is listed as 7.47%.

Regarding `Fc1ccc(NC(=S)Nc2ccc(F)c(Cl)c2)cc1Cl`, the “hERG current change (%, negative = inhibition) at 1uM” value is on record as 7.52%.

For the molecule `Cc1ccc(S(=O)(=O)Nc2ccc3c(c2)nc(CCN2CCOCC2)n3C)cc1`, the “hERG current change (%, negative = inhibition) at 1uM” value was 6.29%.

As for `Cc1ccccc1C(=O)c1cccn1CC(=O)NCCCN1CCCCC1`, the “hERG current change (%, negative = inhibition) at 1uM” value is 0.894%.

On to `CCN1/C(=C\C=C\C2=[N+](CC)c3ccccc3C2(C)C)C(C)(C)c2ccccc21.[O-][Cl+3]([O-])([O-])[O-]`, for which the “hERG current change (%, negative = inhibition) at 1uM” value is -86.1%.

For `Cc1cc(C)nc(/N=C(\N)Nc2ccc(OCc3ccccc3)cc2)n1`, the “hERG current change (%, negative = inhibition) at 1uM” value is listed as -28.8%.

Take `COc1ccc(CNC(=O)C2CC(c3cccc([N+](=O)[O-])c3)=NO2)cc1` (stereo not shown): the “hERG current change (%, negative = inhibition) at 1uM” value is given as 5.46%.

For `OC(CN1C2=NCCN2c2ccccc21)c1ccc(Br)cc1` (stereo not shown), the “hERG current change (%, negative = inhibition) at 1uM” value is reported as -63%.

`CC(C)CCC(CCNCc1ccccn1)c1ccc(Cl)cc1` (stereo not shown): the “hERG current change (%, negative = inhibition) at 1uM” value is reported as -40.7%.

With `COc1ccc(C2(C#N)CCC(=O)N2c2ccccc2)cc1` (stereo not shown), the “hERG current change (%, negative = inhibition) at 1uM” value turned out to be 8.4%.

As for `CCOC(=O)c1cc2[nH]c3ccccc3c2[n+](-c2ccc([N+](=O)[O-])cc2)c1N.O=C([O-])C(F)(F)F`, the “hERG current change (%, negative = inhibition) at 1uM” value worked out at -13.8%.

As for `Clc1ccc(-c2nc(NCCN3CCOCC3)c3ccccc3n2)cc1`, the “hERG current change (%, negative = inhibition) at 1uM” value is reported as -16.9%.

Take `CCOC(=O)C1(CCOc2ccccc2)CCN(Cc2ccc(-n3cccn3)cc2)CC1`: the “hERG current change (%, negative = inhibition) at 1uM” value is -37.8%.

As to `CSc1nc(-c2ccco2)cc(C(F)(F)F)c1C#N`, the “hERG current change (%, negative = inhibition) at 1uM” value is 12%.

With `COc1ccc(-n2cc(CNC3CCN(C)CC3)c(-c3cccc(F)c3)n2)cc1`, the “hERG current change (%, negative = inhibition) at 1uM” value is given as -64.4%.

As for `Cc1cccc(NCc2nc3ccccc3n2Cc2ccccc2)c1`, the “hERG current change (%, negative = inhibition) at 1uM” value is given as 12%.

For `Cc1ccc(/C=N/NC(=O)c2nnn(-c3nonc3N)c2CSc2ccccc2)cc1`, the “hERG current change (%, negative = inhibition) at 1uM” value is given as 11.4%.

Take `COC(=O)c1oc2ccccc2c1NC(=O)c1ccccc1O`: the “hERG current change (%, negative = inhibition) at 1uM” value turned out to be 16.2%.

Regarding `COc1cccc(OC)c1C(=O)Nc1ccncc1`, the “hERG current change (%, negative = inhibition) at 1uM” value came out at 17.4%.

As for `CCCOC(=O)CCCN1C(=O)/C(=C2\SC(=S)N(CCCC(=O)OCCC)C2=O)SC1=S`, the “hERG current change (%, negative = inhibition) at 1uM” value came out at 16%.

Consider `Cc1cc(=O)n2c(n1)OC(CO)C2` (stereo not shown), for which the “hERG current change (%, negative = inhibition) at 1uM” value is 12.1%.

Turning to `CCCCC(c1nnnn1C1CCCC1)N1CCN(C2CCCC2)CC1.Cl` (stereo not shown), the “hERG current change (%, negative = inhibition) at 1uM” value is -82%.

As to `N#Cc1c(N)n(CCc2ccc(F)cc2)c2nc3ccccc3nc12`, the “hERG current change (%, negative = inhibition) at 1uM” value was 19.9%.

Turning to `COc1cccc(CN2CCCC(C(=O)c3ccccc3SC)C2)c1O` (stereo not shown), the “hERG current change (%, negative = inhibition) at 1uM” value is given as -76.9%.

Turning to `OCCC1CN(C2CCC2)CCN1Cc1ccc(F)c(F)c1` (stereo not shown), the “hERG current change (%, negative = inhibition) at 1uM” value was found to be 12.1%.

On to `S=C(NCCc1ccccn1)Nc1ccccc1Cl`, for which the “hERG current change (%, negative = inhibition) at 1uM” value is 17%.

Regarding `CCOc1ccc2ncc(C(=O)c3ccc(OC)cc3)c(N3CCN(CC)CC3)c2c1`, the “hERG current change (%, negative = inhibition) at 1uM” value is recorded as -66%.

For `COCCNC(=S)N/N=C/c1ccc([N+](=O)[O-])cc1`, the “hERG current change (%, negative = inhibition) at 1uM” value was 12%.

With `O=C(CN1CCN(Cc2ccccc2Cl)CC1)N=Nc1c(O)[nH]c2ccccc12`, the “hERG current change (%, negative = inhibition) at 1uM” value worked out at -5.17%.

For `Cc1nnc2ccc(-c3cccc(NC(=O)c4ccco4)c3)nn12`, the “hERG current change (%, negative = inhibition) at 1uM” value is 1.54%.

With `COCCOc1nc2ccccc2nc1C`, the “hERG current change (%, negative = inhibition) at 1uM” value came to 6.8%.

As for `CSCCC(NC(=O)c1ccc(Cl)cc1)C(=O)OCC(=O)Nc1ccc(C#N)cc1` (stereo not shown), the “hERG current change (%, negative = inhibition) at 1uM” value was -1.39%.
